Experimental data taken from PubChem BioAssay.
The source made the active and inactive calls.

Tests used:
[1] = target: Albumin (Bos taurus) (UniProt P02769); test: compounds binding labelled BSA control protein – biochemical, small-molecule microarray, Alexa647 label, 635/667 nm fluorescence, artefact control for SMM control protein annotation, profiling panel (AID 1118); conditions: BSA-A647 binding, fluorescence 635 nm, higher = more signal;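 note: score merges 667 nm emission intensity and signal-to-noise per printed compound spot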
Sequence of Albumin (Bos taurus) (P02769 whole entry, looked up): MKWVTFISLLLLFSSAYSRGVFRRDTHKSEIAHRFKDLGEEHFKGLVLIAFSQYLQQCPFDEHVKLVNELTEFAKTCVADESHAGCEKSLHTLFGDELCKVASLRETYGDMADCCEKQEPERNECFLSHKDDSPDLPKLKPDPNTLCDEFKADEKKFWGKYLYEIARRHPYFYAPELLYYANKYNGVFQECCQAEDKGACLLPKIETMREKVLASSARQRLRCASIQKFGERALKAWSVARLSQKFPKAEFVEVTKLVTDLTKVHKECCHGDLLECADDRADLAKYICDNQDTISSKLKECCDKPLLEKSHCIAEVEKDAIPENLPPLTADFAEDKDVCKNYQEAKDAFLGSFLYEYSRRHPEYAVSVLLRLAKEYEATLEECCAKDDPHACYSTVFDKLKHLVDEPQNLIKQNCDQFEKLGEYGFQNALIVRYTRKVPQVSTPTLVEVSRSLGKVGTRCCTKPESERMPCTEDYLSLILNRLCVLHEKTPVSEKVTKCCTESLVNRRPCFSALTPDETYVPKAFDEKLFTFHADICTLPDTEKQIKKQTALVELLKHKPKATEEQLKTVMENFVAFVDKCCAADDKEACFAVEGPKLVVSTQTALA

[2] = probe aXIP binding to arrayed compounds – biochemical, NeuroSMM set, 635/667 nm fluorescence, primary screen (AID 1119); conditions: small-molecule microarray, higher = more signal, called active from +8 up or from −8 down;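 note: probe is the protein aXip251-270 applied at 1 µg/mL to compound-printed slides; binding of probe to printed compounds measured as 667 nm fluorescence plus signal to noise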
[3] = probe aNOTCH3 binding on compound microarray – biochemical, small-molecule microarray, 635/667 nm fluorescence, primary screen (AID 1120); conditions: higher = more signal;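 note: probe is a biotin-tagged antibody raised against NOTCH3 rather than NOTCH3 protein; score merges spot fluorescence near 667 nm with spot signal to noise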
[4] = probe aNOTCH2 binding on compound microarray – biochemical, small-molecule microarray, 635/667 nm fluorescence, primary screen (AID 1121); conditions: higher = more signal;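 note: score merges feature fluorescence read at 667 nm with its signal to noise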
[5] = target: Carbonic anhydrase 2 (Homo sapiens) (UniProt P00918); test: compounds binding carbonic anhydrase 2 – biochemical, small-molecule microarray, Alexa647-labelled CAII, profiling panel (AID 1122); conditions: CAII-A647 binding fluorescence, higher = more signal
[6] = COS7 lysate on small-molecule microarray, probe aHis, 635 nm (AID 1123); conditions: COS7 cell lysate, fluorescence, higher = more signal;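 note: z-score combines 667nm fluorescence intensity with signal-to-noise per printed compound spot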
[7] = probe aLAP1 signal on lysate-treated microarray – cell lysate, small-molecule microarray, COS7 lysate, primary screen (AID 1124); conditions: probe aLAP1, fluorescence, higher = more signal;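 note: lysate comes from COS7 cells expressing LAP1 and is applied at 0.3 µg/mL; score merges spot fluorescence near 667 nm with signal-to-noise over triplicate slides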
[8] = system: Sam68 (KHDRBS1); test: compounds binding KHDRBS1 protein – biochemical, small-molecule microarray, 635 nm fluorescence, primary screen (AID 1125); conditions: higher = more signal;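 note: score merges 667 nm channel intensity with signal to noise over triplicate slides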
[9] = system: Chordin-like protein 2 (CHRDL2); test: compounds binding chordin-like 2 – biochemical, small-molecule microarray, 635 nm fluorescence, primary screen (AID 1126); conditions: fluorescence 635 nm, higher = more signal;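 note: printed compound slides probed with Chrdl2 protein at 4 µg/mL for 1 h at 4 C; score merges 667 nm emission intensity with signal to noise over three replicate slides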
[10] = target: Concanavalin-A (Canavalia ensiformis) (UniProt P02866); test: compounds binding concanavalin A lectin – biochemical, small-molecule microarray, Alexa647 label, 635 nm, artefact control for SMM control protein annotation, primary screen (AID 1127); conditions: ConA-A647 binding fluorescence, higher = more signal;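 note: z combines 667 nm emission intensity with signal-to-noise across three replicate slides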
Sequence of Concanavalin-A (Canavalia ensiformis) (P02866 whole entry, looked up): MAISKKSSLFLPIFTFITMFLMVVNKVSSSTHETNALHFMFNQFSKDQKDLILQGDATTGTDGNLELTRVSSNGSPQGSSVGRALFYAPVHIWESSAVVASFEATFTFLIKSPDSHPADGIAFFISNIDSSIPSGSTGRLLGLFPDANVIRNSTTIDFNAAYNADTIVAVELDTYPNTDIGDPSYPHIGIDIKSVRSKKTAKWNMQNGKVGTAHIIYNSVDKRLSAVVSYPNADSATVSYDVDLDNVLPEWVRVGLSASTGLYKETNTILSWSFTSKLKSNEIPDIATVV

[11] = compounds binding Alexa647 anti-His antibody – biochemical, small-molecule microarray, 635 nm fluorescence, artefact control for SMM control protein annotation, primary screen (AID 1128); conditions: higher = more signal;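 note: score merges feature fluorescence with signal-to-noise for each printed compound spot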
[12] = system: Human papillomavirus type 1a E7 protein (residues 1-88); test: HPV1a E7 small-molecule binders, primary screen, biochemical, small-molecule microarray, residues 1-88, 635 nm (AID 1129); conditions: small-molecule microarray binding, fluorescence 635 nm; higher = more signal
[13] = target: Focal adhesion kinase 1 (Homo sapiens) (UniProt Q05397); test: PTK2 protein binding on printed compound slides – biochemical, small-molecule microarray, 635/667 nm fluorescence, BSA, DTT, primary screen (AID 1130); conditions: 635 nm fluorescence, higher = more signal;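 note: composite of spot emission at 667 nm and signal to noise over triplicate slides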
Sequence of Focal adhesion kinase 1 (Homo sapiens) (Q05397 whole entry, looked up): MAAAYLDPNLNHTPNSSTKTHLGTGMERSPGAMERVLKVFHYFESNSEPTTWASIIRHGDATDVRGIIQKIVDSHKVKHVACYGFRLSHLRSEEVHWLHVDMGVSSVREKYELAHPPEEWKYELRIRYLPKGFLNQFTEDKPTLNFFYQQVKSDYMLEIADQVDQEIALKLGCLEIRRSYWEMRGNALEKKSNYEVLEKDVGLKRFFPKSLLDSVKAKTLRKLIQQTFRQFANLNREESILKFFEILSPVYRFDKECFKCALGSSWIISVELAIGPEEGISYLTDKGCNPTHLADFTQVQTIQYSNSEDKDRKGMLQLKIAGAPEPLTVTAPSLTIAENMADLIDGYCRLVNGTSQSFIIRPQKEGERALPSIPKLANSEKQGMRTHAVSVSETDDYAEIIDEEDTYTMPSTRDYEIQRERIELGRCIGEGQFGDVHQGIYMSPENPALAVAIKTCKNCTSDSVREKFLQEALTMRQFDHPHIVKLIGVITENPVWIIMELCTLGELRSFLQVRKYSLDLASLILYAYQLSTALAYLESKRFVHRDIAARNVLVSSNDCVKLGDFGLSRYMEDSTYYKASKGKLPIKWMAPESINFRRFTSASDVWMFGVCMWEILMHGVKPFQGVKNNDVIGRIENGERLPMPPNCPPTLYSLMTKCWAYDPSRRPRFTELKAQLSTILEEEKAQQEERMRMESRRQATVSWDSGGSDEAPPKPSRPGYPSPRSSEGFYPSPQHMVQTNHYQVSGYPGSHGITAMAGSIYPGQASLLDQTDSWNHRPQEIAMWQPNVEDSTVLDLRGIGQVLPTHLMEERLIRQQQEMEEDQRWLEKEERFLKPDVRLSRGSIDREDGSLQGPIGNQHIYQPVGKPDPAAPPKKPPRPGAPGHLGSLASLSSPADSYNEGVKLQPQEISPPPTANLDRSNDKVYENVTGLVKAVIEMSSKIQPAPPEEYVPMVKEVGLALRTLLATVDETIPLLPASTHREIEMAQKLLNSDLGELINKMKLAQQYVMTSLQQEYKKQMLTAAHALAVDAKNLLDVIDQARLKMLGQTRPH

[14] = system: Fibrinogen (Alexa647-labelled); test: Alexa647-fibrinogen binding to printed small molecules – biochemical, small-molecule microarray, 635/667 nm fluorescence, artefact control for SMM control-protein annotation, profiling panel (AID 1131); conditions: fibrinogen-A647 binding fluorescence, higher = more signal;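 note: z-score merges 667 nm fluorescence with per-spot signal-to-noise over triplicate slides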
[15] = target: Follistatin (Homo sapiens) (UniProt P19883); test: FST protein binding to printed compounds – biochemical, small-molecule microarray, 635/667 nm fluorescence, primary screen (AID 1132); conditions: 635 nm fluorescence, higher = more signal
Sequence of Follistatin (Homo sapiens) (P19883 whole entry, looked up): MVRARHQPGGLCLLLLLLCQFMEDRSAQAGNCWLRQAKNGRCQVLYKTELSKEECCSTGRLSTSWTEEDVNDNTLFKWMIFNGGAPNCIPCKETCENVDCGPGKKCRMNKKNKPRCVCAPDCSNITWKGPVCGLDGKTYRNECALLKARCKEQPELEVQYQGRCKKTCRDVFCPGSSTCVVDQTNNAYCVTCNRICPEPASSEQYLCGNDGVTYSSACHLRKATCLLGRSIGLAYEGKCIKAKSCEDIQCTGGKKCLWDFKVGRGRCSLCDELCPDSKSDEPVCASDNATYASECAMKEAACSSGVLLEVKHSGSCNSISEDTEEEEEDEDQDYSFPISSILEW

[16] = target: Fibroblast growth factor 2 (Homo sapiens) (UniProt P09038); test: basic fibroblast growth factor binding to printed compounds – biochemical, small-molecule microarray, 635/667 nm fluorescence, primary screen (AID 1133); conditions: FGF2, fluorescence 635/667, higher = more signal
Sequence of Fibroblast growth factor 2 (Homo sapiens) (P09038 whole entry, looked up): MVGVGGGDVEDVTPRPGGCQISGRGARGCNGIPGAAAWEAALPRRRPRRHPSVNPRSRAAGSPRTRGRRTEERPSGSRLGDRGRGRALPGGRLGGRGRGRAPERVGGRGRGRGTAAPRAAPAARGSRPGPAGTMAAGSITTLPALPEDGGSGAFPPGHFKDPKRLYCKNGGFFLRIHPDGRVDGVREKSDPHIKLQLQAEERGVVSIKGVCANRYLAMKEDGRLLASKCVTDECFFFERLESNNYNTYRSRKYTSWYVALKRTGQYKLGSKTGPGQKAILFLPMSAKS

[17] = JC-1 mitochondrial potential readout, lung cancer cells – cell-based, A549, JC-1 fluorescence, basal, 24 h, 100 nL, profiling panel (AID 1138); conditions: higher = more signal;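 note: A549 lung adenocarcinoma cells under basal conditions with no added stimulus; test concentration not given here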
[18] = system: Lefty1; test: Lefty1 protein binding to printed compounds – biochemical, small-molecule microarray, 635/667 nm fluorescence, primary screen (AID 1139); conditions: fluorescence 635/667, higher = more signal
[19] = system: wheat germ agglutinin (Triticum aestivum), Alexa647-labelled; test: Alexa647-WGA lectin binding to printed small molecules – biochemical, small-molecule microarray, 635/667 nm fluorescence, artefact control for SMM control-protein annotation, profiling panel (AID 1140); conditions: WGA-A647 binding, 635 nm fluorescence, higher = more signal;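 note: score merges 667 nm feature emission with signal to noise over triplicate slides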
[20] = target: Luciferin 4-monooxygenase (Photinus pyralis) (UniProt P08659); test: inhibition of purified Photinus pyralis luciferase – biochemical, luminescence, purified enzyme, 2006 set, primary screen (AID 1141); conditions: purified firefly luciferase, SteadyGlo luminescence, 30 min; higher = more signal, called active from +8 up or from −8 down;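 note: cell-free assay with purified firefly luciferase at 100 ng per well in PBS; test concentration not given here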
Sequence of Luciferin 4-monooxygenase (Photinus pyralis) (P08659 whole entry, looked up): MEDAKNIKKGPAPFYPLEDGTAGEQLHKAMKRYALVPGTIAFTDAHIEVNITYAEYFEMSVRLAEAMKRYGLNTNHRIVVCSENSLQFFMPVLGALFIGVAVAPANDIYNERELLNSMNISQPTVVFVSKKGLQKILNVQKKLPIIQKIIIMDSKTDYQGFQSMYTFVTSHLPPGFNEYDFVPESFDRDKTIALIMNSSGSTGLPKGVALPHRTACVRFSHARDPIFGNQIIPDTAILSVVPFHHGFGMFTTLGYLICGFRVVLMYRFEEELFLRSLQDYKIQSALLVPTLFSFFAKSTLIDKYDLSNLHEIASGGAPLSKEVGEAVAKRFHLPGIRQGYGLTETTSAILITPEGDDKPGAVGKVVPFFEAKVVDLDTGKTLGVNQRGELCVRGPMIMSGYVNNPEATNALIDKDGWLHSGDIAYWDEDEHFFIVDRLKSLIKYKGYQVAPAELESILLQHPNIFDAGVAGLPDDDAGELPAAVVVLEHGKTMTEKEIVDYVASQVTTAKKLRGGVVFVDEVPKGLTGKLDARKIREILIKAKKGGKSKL

| SMILES | composite z-score [1] | composite Z-score [2] | composite z-score [3] | composite z-score [4] | composite z-score [5] | composite z-score [6] | composite z-score [7] | composite z-score [8] | composite z-score [9] | composite z-score [10] | composite z-score [11] | composite z-score [12] | composite z-score [13] | composite z-score [14] | composite z-score [15] | composite z-score [16] | z-score [17] | composite z-score [18] | composite z-score [19] | z-score [20] |
| --- | --- | --- | --- | --- | --- | --- | --- | --- | --- | --- | --- | --- | --- | --- | --- | --- | --- | --- | --- | --- |
| Cc1ccc(S[C@]2(C(=O)NC(C)C)CC(=O)N(C3CCCCC3)[C@@H]2c2ccc(CO)cc2I)cc1 | 0.529 | 0.339 (inactive) | 0.0488 | -0.0727 | 0.645 | 2.6 | 0.487 | 1.28 | -0.325 | 1.11 | 0.362 | 1.11 | 0.414 | 0.703 | 1.21 | 0.396 | 1.04 | 0.964 | 0.0189 | 0.571 (inactive) |
| NC(=O)N1C(=O)C2C(C1=O)C1C=C(CCCO)C2C(c2ccc(CN3CCCC3)cc2)N1Cc1cc2c(cc1Br)OCO2 (stereo not given) | -0.939 | -0.328 (inactive) | -0.323 | -0.117 | 0.339 | 0.344 | 0.117 | -0.312 | 0.192 | -0.129 | 0.197 | -0.445 | -0.214 | -0.713 | 0.583 | 1.2 | -0.193 | 0.117 | -0.419 | 0.542 (inactive) |
| [N-]=[N+]=Nc1ccccc1[C@@H]1OC(c2ccc(OCCCO)cc2)=N[C@]1(CCS(=O)(=O)c1ccccc1)C(=O)NCC(O)CO (stereo not given in full) | 0.91 | 0.339 (inactive) | -0.023 | 0.014 | 0.564 | 2.5 | 0.649 | 0.885 | -0.165 | 0.998 | 0.592 | 0.794 | 0.131 | 0.911 | 0.518 | -0.0365 | -0.298 | -0.285 | 1.02 | -9.87 (active) |
| CC1CC/C=C\[C@H]2OC34C=CCN(c5ccc6ccccc6c5)C(=O)[C@H]3N(C(C)CO)C(=O)[C@@H]4C2C(=O)O1 (stereo not given in full) | -0.333 | -0.105 (inactive) | -0.226 | -0.181 | 0.725 | -0.976 | 0.105 | -0.849 | -0.837 | -0.654 | 0.0166 | -1.72 | -0.785 | -1.17 | -0.69 | -0.911 | 0.838 | -0.546 | -0.946 | -1.2 (inactive) |
| CCOC(=O)C[C@H]1[C@H](OC(=O)Cc2ccc3c(c2)OCO3)[C@@H](NC(=O)c2ccc3ccccc3n2)c2cc(OCCCO)ccc2N1C(=O)Cc1ccc(OC)cc1 | 0.635 | 0.378 (inactive) | 0.169 | -0.0286 | 0.276 | 0.654 | 0.0887 | 0.91 | -0.17 | 0.774 | 0.337 | 0.672 | -0.307 | 0.557 | 0.72 | 0.394 | 1.26 | 0.577 | 0.391 | -0.628 (inactive) |
| COCCOC(=O)N1C(=O)[C@@]2(c3ccccc31)[C@H](C(=O)N1CCN(c3ncccn3)CC1)[C@H]1C(=O)O[C@H](c3ccccc3)[C@H](c3ccccc3)N1[C@@H]2c1ccccc1OCCO | -0.448 | 0.196 (inactive) | 0.102 | -0.118 | 0.506 | 1.19 | 1.37 | 1.28 | 0.761 | 1.05 | 0.724 | 1.18 | 0.382 | 0.867 | 1.15 | 0.606 | -0.531 | 1.02 | 0.272 | -0.0896 (inactive) |
| COC(=O)[C@@]1(Cc2ccc(OC)cc2)[C@H]2c3cc(C(=O)N4CCCC4)n(Cc4ccc(C(F)(F)F)nc4)c3C[C@H]2CN1C(=O)c1ccccc1 | 0.948 | -0.325 (inactive) | 0.361 | 0.0224 | 0.737 | 0.297 | 0.511 | 0.524 | -0.249 | -0.308 | 1.4 | 1.22 | 1.14 | 0.683 | 0.0995 | -0.342 | 0.939 | 0.087 | 0.902 | -7.63 (inactive) |
| O=C(NCc1ccccc1)[C@@H]1c2ccccc2C(=O)N(Cc2cc(C(F)(F)F)cc(C(F)(F)F)c2)[C@H]1c1ccc(CO)cc1 | -0.432 | -0.46 (inactive) | 0.104 | -0.008 | 0.185 | 1.55 | 0.92 | 1.3 | 0.755 | 0.609 | 0.618 | 1.14 | 0.576 | 0.638 | 1.36 | 1.06 | 0.473 | 0.991 | 0.452 | 1.14 (inactive) |
